Test results: PubChem BioAssay AID1063 (University of Pittsburgh Molecular Library Screening Center, 2008)
Out of some 200,000 compounds screened, about 18,000 (9%) were called active. Many of the other results were omitted from the sample, so actives are more common in it than they were. A number with no mark means an inactive call. Cut-off read from the data, not from the text of the source: active = inhibition above about 50%; inactive = the rest.

Experiment: antileishmanial activity against promastigotes – primary screen (AID 1063);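 note: promastigotes grown with compound for 44 hours at 28 °C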
Settings: Leishmania major promastigotes, resazurin fluorescence viability; at 10 µM; hits give high values

| Structure (SMILES) | inhibition |
| --- | --- |
| Cc1ccc(CN(N=Nc2nonc2N)c2nonc2N)c(C)c1 | 88.8% (active) |
| CCOCC(=O)Nc1ncc(S(=O)(=O)c2ccc([N+](=O)[O-])cc2)s1 | 20.7% |
| CCOCCCNC(=O)C(NC(=O)Cc1c[nH]c2ccccc12)c1ccc(OC)cc1 (centres undefined) | -7.71% |
| COc1ccc2c(c1OC)C(=O)OC2Nc1nc(-c2ccccc2)cs1 (centres undefined) | 99.8% (active) |
| CCCN(C(=O)CSc1nnnn1C)c1c(N)n(Cc2ccccc2)c(=O)[nH]c1=O | -5.81% |
| Cc1nnc(SCC(=O)N2c3ccccc3C(C)(c3ccc(Cl)cc3)CC2(C)C)s1 (centres undefined) | 56.6% (active) |
| Nc1ccc(C(=O)OCC(=O)NC2CCCc3ccccc32)cc1[N+](=O)[O-] (centres undefined) | -5.78% |
| CCOC(=O)Nc1ccc(NC(=O)OCC)cc1 | -2.26% |
| Cc1ccc(-c2noc(CSc3nnnn3-c3ccccc3)n2)cc1 | 7.86% |
| CCn1c(SCC(=O)NCc2ccco2)nnc1-c1ccc(N)cc1 | -3.78% |
| CCNC(=S)Nc1ccc(OC(F)(F)F)cc1 | -1.95% |
| O=C(Cc1ccccc1)Nc1cccc(C(=O)N/N=C/c2ccco2)c1 | -0.83% |
| COc1cc(OC)c(C(=O)N2CCCC2)cc1OC | -1.38% |
| Fc1ccccc1COc1ccccc1CNCc1ccncc1 | 98.5% (active) |
| Cn1c(=O)[nH]c(=O)c2c1nc(N(CCO)Cc1ccccc1)n2Cc1ccccc1Cl | 23.7% |
| COc1cccc(Cn2cnc3c([N+](=O)[O-])c(C)c(C)cc32)c1 | 12.1% |
| O=C(NN1C(=O)C2C3C=CC(O3)C2C1=O)c1ccccc1 (centres undefined) | -9.99% |
| COc1ccc(CCN2C(=O)c3[nH]nc(-c4ccccc4O)c3C2c2ccc(C)cc2)cc1OC (centres undefined) | 75% (active) |
| O=[N+]([O-])/C(N=Nc1ccccc1)=N\Nc1ccccc1 | 0.84% |
| CC(C)c1nc(CNC(=O)CC2C(=O)NCCN2Cc2ccoc2)cs1 (centres undefined) | -2.52% |
| Fc1ccc(Cn2nnnc2C(c2cccs2)N2CCCCCC2)cc1 (centres undefined) | 5.18% |
| CC1CC(C)CN(CC(=O)N2c3ccccc3CCc3ccccc32)C1 (centres undefined) | 18.5% |
| COc1cc(CN2CC(C)CC(C)C2)cc([N+](=O)[O-])c1O (centres undefined) | 16.2% |
| CCOc1ccccc1NC(=O)c1cccnc1 | -2.23% |
| CCN(CC(=O)Nc1ccc(Cl)c(S(=O)(=O)N(C)C)c1)Cc1nc2ccccc2c(=O)[nH]1 | -6.29% |

| Structure (SMILES) | inhibition |
| --- | --- |
| Cc1cccc(N=C2NN=C(c3c[nH]c4ccccc34)CS2)c1 | 64.9% (active) |
| O=C(Nn1cnc2ccccc2c1=O)c1ccccc1 | -0.77% |
| COc1ccc(N2CCN(C(=O)C3CCN(S(=O)(=O)c4ccc(C)cc4)CC3)CC2)cc1 | 7.36% |
| COC(=O)Cn1c(=NC(=O)c2cc(OC)c(OC)c(OC)c2)sc2cc(OC)ccc21 | 55.3% (active) |
| Cc1ccc(-n2c(C)cc(/C=C(\C#N)C(=O)NCC3CCCO3)c2C)cc1 (centres undefined) | -2.28% |
| Cc1ccc(-n2c(C)cc(C(=O)CN3C(=O)C(=O)N(C4CCCC4)C3=O)c2C)cc1 | -5.85% |
| Cc1cccc(NC(=S)NC(=O)c2ccc(Br)o2)c1 | -3.34% |
| CCOC(=O)CN/C=C(\C#N)c1ccc(F)cc1 | -7.97% |
| Cc1ccc(Nc2ccc(C(N)=O)cc2[N+](=O)[O-])cc1 | -4.3% |
| CN1CCN(NC(=O)c2ccc(S(=O)(=O)N3CCCCCC3)cc2)CC1 | -0.39% |
| COc1ccc(/C=C2\SC(=S)N(CC(=O)NNC(=O)c3ccncc3)C2=O)cc1 | -5.15% |
| O=C(Nc1ccccc1)N1CCN(Cc2ccccc2)CC1 | -1.08% |
| COC(=O)[C@H](C)NC(=O)Nc1ccc(OC(F)(F)F)cc1 | -4.5% |
| Cc1ccc2nc(C)cc(N/N=C/c3ccc(F)cc3)c2c1 | 7.72% |
| O=[N+]([O-])c1ccc(F)cc1Oc1nc(-c2cccnc2)nc2ccccc12 | 16.9% |
| C=CCNc1nc(Nc2ccc(Cl)cc2)nc(OC)n1 | 41.2% |
| Cc1nn(CC(=O)Nc2ccc(N(C)C)cc2)c(C)c1[N+](=O)[O-] | 0.03% |
| COc1ccccc1NC(=O)c1ccc(C)s1 | 13.5% |
| O=[N+]([O-])c1cc(C(F)(F)F)ccc1NN=C1CCCC1 | -5.08% |
| CCc1c(O)cc2n(c1=O)-c1ccccc1C2(C)C | 51.1% (active) |
| O=C(NNC(=O)C1C2CCC(C2)C1C(=O)O)c1ccc(Cl)cc1 (centres undefined) | -5.41% |
| O=C(c1ccc(N2CCOCC2)c([N+](=O)[O-])c1)N1CCN(S(=O)(=O)c2cccs2)CC1 | 26.9% |
| O=S1(=O)CC/C(=N\Nc2ccc(F)cc2)c2ccsc21 | -11.7% |
| COC(=O)C1=C(N)Oc2c(oc(CO)cc2=O)C1c1c(F)cccc1Cl (centres undefined) | 10.5% |
